Test results published in paper PMC5540273 (PLoS ONE, 2017).

Key:
Settings in all cases: concentration: 1 μM,replicates: in singlicate; n = 1
[1] = tested on: TESK1
[2] = tested on: TGFBR1
[3] = tested on: TGFBR2
[4] = tested on: TIE1
[5] = tested on: T1, TIE2
T1 construct: gene TEK

[6] = tested on: TLK1
[7] = tested on: TLK2
[8] = tested on: TNIK
[9] = tested on: TNK1
[10] = tested on: TNK2
[11] = tested on: TNNI3K
[12] = tested on: T2, TRKA
T2 construct: gene NTRK1

[13] = tested on: TRKB
[14] = tested on: T3, TRKC
T3 construct: gene NTRK3

[15] = tested on: TRPM6
[16] = tested on: TSSK1B
[17] = tested on: TSSK3
[18] = tested on: TTK
[19] = tested on: TXK
[20] = tested on: TYK2(JH1domain-catalytic)
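Further: KINOMEscan kinase panel screen.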

Compound	%Inh [1]	%Inh [2]	%Inh [3]	%Inh [4]	%Inh [5]	%Inh [6]	%Inh [7]	%Inh [8]	%Inh [9]	%Inh [10]	%Inh [11]	%Inh [12]	%Inh [13]	%Inh [14]	%Inh [15]	%Inh [16]	%Inh [17]	%Inh [18]	%Inh [19]	%Inh [20]
O=C(NCCCN1CCOC1=O)c1cnc(NCc2cc(Cl)ccc2Cl)nc1NC1CCCC1	23%	10%	26%	0%	0%	10%	2%	17%	0%	17%	9%	15%	0%	4%	2%	0%	0%	17%	17%	0%
Cl.Oc1cc(-c2nc(-c3ccccc3)[nH]c2-c2ccncc2)ccc1Cl [SB-386023]	31%	67%	92.8%	0%	6%	0%	0%	23%	26%	0%	14%	19%	6%	12%	23%	0%	0%	29%	42%	0%
Cc1cc2cn[nH]c2cc1-c1cccc2c(N)c(C(N)=O)nnc12	9%	12%	80%	2%	31%	25%	12%	0%	36%	94.2%	0%	51%	66%	54%	75%	0%	28%	34%	95.4%	71%
Cl.Cl.Nc1nc(-c2ccc3c(N)n[nH]c3c2)cc(N2CCCC(NC(=O)c3ccccc3)C2)n1 (stereo not shown) [GSK2286775]	98.1%	13%	0%	0%	0%	18%	16%	0%	8%	14%	0%	0%	0%	0%	46%	13%	10%	0%	100%	0%
CC(C)Nc1cc(-c2ccc3c(N)n[nH]c3c2)nc(N)n1 [GSK2221681]	0%	–	0%	3%	0%	9%	0%	0%	0%	12%	0%	0%	0%	0%	13%	1%	58%	24%	0%	0%
C[C@H]1Oc2cc(cnc2N)-c2c(nn(C)c2C#N)CN(C)C(=O)c2ccc(F)cc21	77%	33%	0%	0%	18%	0%	6%	0%	93.4%	99.4%	0%	97.7%	93.4%	78%	0%	58%	0%	7%	0%	0%
Cc1cc(C(=O)Nc2ccc(Oc3ccc4nc(NC(=O)C5CC5)cn4n3)cc2)nn1-c1ccccc1	16%	30%	21%	82%	38%	0%	0%	12%	53%	0%	14%	100%	64%	12%	0%	0%	0%	26%	22%	15%
Cl.Cl.NC[C@H](Cc1ccc(C(F)(F)F)cc1)NC(=O)c1cc(Br)c(-c2ccnc3[nH]ccc23)s1 [GSK1487252]	24%	0%	0%	35%	0%	8%	4%	0%	0%	19%	13%	86%	67%	74%	0%	0%	2%	10%	0%	3%
C[C@@H]1CCN(C(=O)CC#N)C[C@@H]1N(C)c1ncnc2[nH]ccc12	1%	0%	0%	18%	4%	0%	0%	0%	75%	0%	0%	0%	0%	0%	0%	0%	0%	0%	1%	–
CCN(CC)CCCCNc1ncc2cc(-c3c(Cl)cccc3Cl)c(NC(=O)NC(C)(C)C)nc2n1	48%	80%	61%	74%	94.6%	15%	0%	41%	25%	69%	91.5%	90%	55%	45%	0%	0%	0%	2%	47%	7%
Cc1n[nH]c2ccc(-c3cc(OC[C@@H](N)Cc4ccccc4)cnc3-c3ccoc3)cc12.O=C(O)C(F)(F)F.O=C(O)C(F)(F)F [GSK507358]	19%	0%	0%	0%	0%	0%	0%	96.5%	0%	10%	0%	0%	0%	15%	0%	0%	6%	0%	0%	7%
O=C(NCCNc1ccnc(NCc2ccc(F)cc2)n1)c1cc2ccccc2s1 [GSK1379944]	44%	6%	0%	0%	0%	0%	0%	0%	0%	17%	69%	0%	0%	22%	1%	16%	4%	0%	11%	2%
CC(C)N1C(=O)Cc2cc(Nc3ncc(C(F)(F)F)c(NCc4cccc(S(C)(=O)=O)c4)n3)ccc21	0%	0%	0%	42%	0%	23%	0%	20%	50%	13%	0%	96.7%	84%	62%	4%	0%	0%	99.1%	0%	92.2%
CCn1c(-c2nonc2N)nc2c(C#CC(C)(C)O)nc(OCCN)cc21.Cl.Cl [GSK902056]	14%	0%	0%	13%	0%	0%	0%	0%	0%	21%	0%	0%	0%	0%	0%	23%	85%	0%	36%	17%
Cc1ccc2c(-c3ccncc3)c(-c3ccc(F)cc3)nn2c1.Cl [GW461484]	5%	53%	2%	0%	0%	0%	0%	66%	15%	0%	5%	18%	0%	2%	8%	9%	9%	0%	0%	0%
CCN(CC)CCOc1ccc(Nc2ncc3cc(-c4c(Cl)cccc4Cl)c(=O)n(C)c3n2)cc1 [SB-601273]	97.6%	99.5%	98%	94%	98.8%	5%	2%	96.8%	100%	100%	100%	100%	43%	92.9%	48%	56%	24%	59%	99.5%	96.7%
CN(C)CC(O)COc1ccc(Nc2nccc(-c3cnn4nc(N5CCOCC5)ccc34)n2)cc1 (stereo not shown) [GW767488]	10%	8%	78%	41%	27%	51%	50%	1%	0%	0%	0%	81%	31%	45%	33%	5%	65%	57%	3%	66%
COc1ccc(C[C@@H](CN)NC(=O)c2cc(Br)c(-c3ccnc4[nH]ccc34)s2)cc1.Cl.Cl [GSK1389063]	20%	1%	0%	88%	39%	19%	15%	30%	0%	8%	27%	91.8%	90.8%	90.3%	0%	28%	12%	23%	30%	82%
